{"source": "PubChem BioAssay AID463173", "about": "(ICCB-Longwood Screening Facility, Harvard Medical School, 2010)", "note": "In all, about 52,000 compounds went through this assay and about 1,700 (3.3%) were called active. This is one part of a sample in which actives are shown more often than they occur. Rule as the data show it: active = survival mostly below about 52% (no sharp cut-off); inactive = mostly above about 56%."}
{"system": "Wild type", "experiment": "S. aureus survival, RN4220 and DeltatarO strains – OD600, teichoic acid synthesis inhibitors, primary screen (AID 463173)", "details": "S. aureus RN4220 wild type/DeltatarO growth, OD600, 18 h, stronger effect = lower value, screened at 18.75 µg/mL (by protocol)"}
{"smiles": "O=C(CCS(=O)(=O)c1cc2c(cc1Cl)NC(=O)CO2)NCCc1ccc(Cl)cc1", "survival": "116% (inactive)"}
{"smiles": "N#CCCCn1c(=O)oc2ccccc21", "survival": "84% (inactive)"}
{"smiles": "CCc1ccc(NC(=O)CN2CCSc3ccc(S(=O)(=O)N4CCCC4)cc32)cc1", "survival": "-6% (active)"}
{"smiles": "CCn1c(CN2CCOCC2)nc2cc(NC(=O)c3ccc([N+](=O)[O-])cc3)ccc21", "survival": "90% (inactive)"}
{"smiles": "COC(=O)c1c(NC(=O)COc2ccc(OC)cc2)sc2c1CCC(C)C2", "note": "(configuration not stated)", "survival": "86% (inactive)"}
{"smiles": "CCOc1ccc(NC(=O)CN2C(=O)c3ccccc3Sc3ccc(C(=O)OC)cc32)cc1", "survival": "81% (inactive)"}
{"smiles": "CCOc1ccccc1NC(=O)COC(=O)CC(C)(C)CC1=NS(=O)(=O)c2ccccc2N1", "survival": "63% (inactive)"}
{"smiles": "O=C(c1noc2c1CCCCC2)N1CCN(c2ccc(Cl)cc2)CC1", "survival": "73% (inactive)"}
{"smiles": "Cc1ccc2ncc(C(=O)NCc3ccccc3Cl)c(=O)n2c1", "survival": "93% (inactive)"}
{"smiles": "CCc1nn(CC(=O)NC(C)c2ccccc2)c(=O)c2cc3sccc3n12", "note": "(configuration not stated)", "survival": "91% (inactive)"}
{"smiles": "CCn1c2ccccc2c2cc(CN3CCN(Cc4ccc(Br)cc4)CC3)ccc21", "survival": "3% (active)"}
{"smiles": "CC(NC(=O)c1cc(-c2ccc(Cl)cc2)on1)c1ccccc1", "note": "(configuration not stated)", "survival": "140% (inactive)"}
{"smiles": "COc1cccc(N2CCN(C(=O)CN3CCSc4ccc(S(=O)(=O)N(C)C)cc43)CC2)c1", "survival": "72% (inactive)"}
{"smiles": "Cc1ccc2c(c1)c1c3n2CCN(C(=O)c2cccc(C(F)(F)F)c2)C3CCC1", "note": "(configuration not stated)", "survival": "5% (active)"}
{"smiles": "CC(C)c1ccc(-c2nc(C(N)=O)c3c(n2)n(-c2ccc4c(c2)OCO4)c(=O)n3C)cc1", "survival": "60% (inactive)"}
{"smiles": "O=C(Nc1c(C(=O)Nc2ccc(F)cc2)oc2ccccc12)c1ccccc1F", "survival": "30% (inactive)"}
{"smiles": "Cc1ccccc1NC(=O)c1cc2c(-c3ccccc3)nn(-c3ccccc3)c2s1", "survival": "86% (inactive)"}
{"smiles": "Cc1cc(C)c(Cn2c(C3CC(=O)N(c4ccc(F)cc4)C3)nc3ccccc32)c(C)c1", "note": "(configuration not stated)", "survival": "86% (inactive)"}
{"smiles": "Cn1cc(S(=O)(=O)c2cccc(Cl)c2)c(=O)c2cc(F)c(N3CCN(c4ccccc4)CC3)cc21", "survival": "1% (active)"}
{"smiles": "COc1ccccc1NC(=O)CCCc1nnc2n(C)c(=O)c3sccc3n12", "survival": "97% (inactive)"}
{"smiles": "CCC(=O)N1CCc2cc(S(=O)(=O)CCC(=O)N3CCN(c4cccc(C)c4)C(C)C3)ccc21", "note": "(configuration not stated)", "survival": "83% (inactive)"}
{"smiles": "COc1cc(-c2nc(-c3cccc(Cl)c3)c(-c3ccccc3)[nH]2)cc(OC)c1OC", "survival": "143% (inactive)"}
{"smiles": "COc1ccccc1CNc1nccn(-c2ccc(F)cc2)c1=O", "survival": "76% (inactive)"}
{"smiles": "O=c1c2ccccc2n(Cc2cccc(Cl)c2)c(=O)n1CCc1ccccc1", "survival": "39% (active)"}
{"smiles": "COc1cc(NC(=O)Cn2nc(C(F)(F)F)c3c2CCCC3)c(OC)cc1Cl", "survival": "87% (inactive)"}
{"smiles": "Cc1nc2c(C(=O)NCCc3ccc(Cl)cc3)cnn2c(C)c1Cc1ccc(F)cc1", "survival": "73% (inactive)"}
{"smiles": "CCOC(=O)c1c(NC(=O)COc2ccc(Cl)cc2Cl)sc2c1CCCCC2", "survival": "76% (inactive)"}
{"smiles": "O=C(Nc1ccc(N2CCC(N3CCCCC3)CC2)c(C(=O)O)c1)c1ccccc1", "survival": "70% (inactive)"}
{"smiles": "Cc1ccn2c(Nc3ccc4c(c3)OCCO4)c(-c3ccc(C)o3)nc2c1", "survival": "75% (inactive)"}
{"smiles": "CC(=O)NCCc1nc2ccccc2n1CCCCOc1ccc(Cl)cc1", "survival": "95% (inactive)"}
{"smiles": "COc1cccc(-c2cc(C(=O)NCc3ccccc3)no2)c1", "survival": "85% (inactive)"}
{"smiles": "CNS(=O)(=O)c1ccccc1C(=O)N/N=C/c1ccc(OC)c(OC)c1", "survival": "102% (inactive)"}
{"smiles": "Cc1ccc(C(=O)CSc2nc(-c3ccccc3)nc3c2CCCC3)cc1", "survival": "55% (inactive)"}
{"smiles": "Oc1cccc(Nc2nc(-c3ccccc3)nc3ccccc23)c1", "survival": "19% (inactive)"}
{"smiles": "COc1ccc2c(c1)CCc1c(C(=O)Nc3c(C)nn(Cc4ccccc4)c3C)noc1-2", "survival": "92% (inactive)"}
{"smiles": "Cc1ccc(-c2noc(-c3ccc(N4CCN(C)CC4)c([N+](=O)[O-])c3)n2)cc1", "survival": "85% (inactive)"}
{"smiles": "CCOC(=O)c1ccn(-c2nc(-c3cccc(OC)c3)cc(C(F)(F)F)n2)n1", "survival": "48% (inactive)"}
{"smiles": "COc1cccc(-c2cc(C(F)(F)F)nc(NCc3ccc(F)cc3)n2)c1", "survival": "0% (active)"}
{"smiles": "CCOC(=O)C1CCN(c2c(C(=O)c3ccc(OC)cc3)cnc3ccccc23)CC1", "survival": "125% (inactive)"}
{"smiles": "CCOc1ccc(-n2c(SCc3ccc(C(=O)OC)o3)nc3c([nH]c4ccccc43)c2=O)cc1", "survival": "82% (inactive)"}
{"smiles": "COCCCNC(=O)CSC1=Nc2ccccc2C2=NC(CCC(=O)NCc3ccccc3OC)C(=O)N12", "note": "(configuration not stated)", "survival": "73% (inactive)"}
{"smiles": "O=S(=O)(NCc1nc2cccnc2n1Cc1ccccc1Cl)c1ccc2c(c1)CCCC2", "survival": "73% (inactive)"}
{"smiles": "Cc1cccc(-c2nc(CN3CCCC(C(=O)N4CCN(c5cc(Cl)ccc5C)CC4)C3)c(C)o2)c1", "note": "(configuration not stated)", "survival": "75% (inactive)"}
{"smiles": "CCOc1cc(CNc2ccc(O)cc2)ccc1OCc1ccc(Cl)cc1", "survival": "10% (active)"}
{"smiles": "NS(=O)(=O)c1cccc(S(N)(=O)=O)c1", "survival": "117% (inactive)"}
{"smiles": "CN(C)CCNC(=O)c1ccc(-n2c(-c3ccccc3)cc3c2CCCC3)cc1", "survival": "29% (inactive)"}
{"smiles": "COc1ccc(C(=O)c2cn(CC(=O)Nc3cc(C)ccc3C)c3nc(C)ccc3c2=O)cc1", "survival": "146% (inactive)"}
{"smiles": "Cc1ccc2nsnc2c1S(=O)(=O)NC(C)(C)C", "survival": "96% (inactive)"}
{"smiles": "O=C(NCCCO)c1cc2sc3ccccc3c2s1", "survival": "103% (inactive)"}
{"smiles": "COc1ccc(N2CCN(C(=O)c3cc(-c4ccc(C)c(F)c4)on3)CC2)cc1", "survival": "106% (inactive)"}
{"smiles": "CCC1=NN(C(=O)Cc2ccccc2)C(O)(c2ccccc2)C1", "note": "(configuration not stated)", "survival": "107% (inactive)"}
{"smiles": "CN1C(=O)C(CC(=O)NCC2CCCCC2)SC1=Nc1ccccc1", "note": "(configuration not stated)", "survival": "99% (inactive)"}
{"smiles": "Cc1ccc(CSc2cn(CCNC(=O)c3cccs3)c3ccccc23)cc1", "survival": "62% (inactive)"}
{"smiles": "CC(=O)c1ccc(N2CCN(C(=O)CCCn3c(=O)[nH]c4ccsc4c3=O)CC2)cc1", "survival": "66% (inactive)"}
{"smiles": "COc1ccc(-c2nnn3c2nc(NCc2ccc(C)cc2)c2ccccc23)cc1", "survival": "85% (inactive)"}
{"smiles": "Cc1ccccc1CN1CCc2nc(N3CCN(c4ncccn4)CC3)ncc2C1", "survival": "75% (inactive)"}
{"smiles": "CC(C)(C)OC(=O)N1CCC(c2c(C(=O)NCc3ccc(F)cc3)cnn2-c2ccc(F)cc2)CC1", "survival": "-6% (active)"}
{"smiles": "Nc1cccc2c1C(=O)N(CC(=O)O)C2=O", "survival": "104% (inactive)"}
{"smiles": "O=Nc1c(O)n2c3c(cccc13)CCC2", "survival": "124% (inactive)"}
{"smiles": "COC(=O)c1c(C)oc2c1cc(NS(=O)(=O)c1c(C)cc(C)cc1C)c1ccccc12", "survival": "25% (active)"}
{"smiles": "Cc1ccc(-n2nnc(-c3nsc(NC(=O)c4ccccc4C)n3)c2C)cc1Cl", "survival": "159% (inactive)"}
{"smiles": "Cc1ccc2sc(N(Cc3cccnc3)C(=O)CCS(=O)(=O)c3ccccc3)nc2c1C", "survival": "1% (active)"}
{"smiles": "COc1ccc(NC(=O)c2c(NC(=O)C(F)(F)F)sc3c2CCCCC3)cc1", "survival": "-1% (active)"}
{"smiles": "Cc1ccc2nc(Nc3ccc(Br)cc3)nc(-c3ccccc3)c2c1", "survival": "56% (inactive)"}
{"smiles": "Cc1ccc(Cn2c(C(=O)O)c(CNC3CCCC3)c3ccc(C)cc32)cc1", "survival": "83% (inactive)"}
{"smiles": "COc1ccc(C)cc1NC(=O)Cn1c(=O)oc2cc(S(=O)(=O)N3CCCCC3)ccc21", "survival": "94% (inactive)"}
{"smiles": "COc1ccc(C(=O)Nc2ccc3nc(N4CCC(C)CC4)cc(C)c3c2)cc1", "survival": "86% (inactive)"}
{"smiles": "COCCn1c(SCC(=O)c2c[nH]c3ccccc23)nc2cc(C(=O)NC(C)C)ccc2c1=O", "survival": "14% (active)"}
{"smiles": "CC(C)Cn1c(C2CC(=O)N(c3ccccc3Cl)C2)nc2ccccc21", "note": "(configuration not stated)", "survival": "97% (inactive)"}
{"smiles": "CCC1CCCCN1C(=O)CSc1nc(-c2ccc(OC)c(OC)c2)cc(C(F)(F)F)n1", "note": "(configuration not stated)", "survival": "-15% (active)"}
{"smiles": "COc1ccc(OCC(=O)Nc2ccc(-c3nc4ncccc4o3)cc2)cc1", "survival": "119% (inactive)"}
{"smiles": "COc1ccccc1N1CCN(Cc2nnc(-c3ccccc3C)o2)CC1", "survival": "82% (inactive)"}
{"smiles": "CC(C)OCCCNC(=O)C(=O)Nc1c2c(nn1-c1ccccc1)CS(=O)(=O)C2", "survival": "-6% (active)"}
{"smiles": "O=S(=O)(c1ccc2nc(N3CCN(c4cccc(Cl)c4)CC3)ccc2c1)N1CCCCC1", "survival": "55% (inactive)"}
{"smiles": "Cc1ccc(-c2noc(CNC(=O)COc3cc(C)c(Br)c(C)c3)n2)cc1", "survival": "89% (inactive)"}
{"smiles": "Cc1ccc(C)c(Cn2c(C(C)NC(=O)c3ccc(F)cc3)nc3ccccc32)c1", "note": "(configuration not stated)", "survival": "83% (inactive)"}
{"smiles": "O=C1C(=O)N(C2CCN(C(=O)c3cccc(Cl)c3)CC2)CCN1Cc1ccc(F)cc1", "survival": "77% (inactive)"}
{"smiles": "c1ccc(-n2nnnc2N2CCCC2)cc1", "survival": "102% (inactive)"}
{"smiles": "COc1ccc(OC)c(NC(=O)c2nc(S(=O)(=O)Cc3ccc(F)cc3)ncc2Cl)c1", "survival": "-3% (active)"}
{"smiles": "CCC(=O)N1CCc2cc(S(=O)(=O)NC(CC(C)C)C(=O)Nc3ccc(CC)cc3)ccc21", "note": "(configuration not stated)", "survival": "84% (inactive)"}
{"smiles": "Fc1ccc(CNc2cc(-c3ccccc3)nc3nncn23)cc1", "survival": "29% (inactive)"}
{"smiles": "CCc1cccc(C)c1NC(=O)C(CC)Sc1nncn2c1cc1occc12", "note": "(configuration not stated)", "survival": "78% (inactive)"}
{"smiles": "O=C(Nc1cc(-c2nc3cc(Cl)ccc3o2)ccc1Cl)c1cccs1", "survival": "79% (inactive)"}
{"smiles": "COc1cc(OC)cc(C(=O)Nc2ccc(S(=O)(=O)N3CCCCC3c3cccnc3)cc2)c1", "note": "(configuration not stated)", "survival": "71% (inactive)"}
{"smiles": "CCn1c(=O)c2cc(C(=O)N(CC(C)C)CC(C)C)sc2c2ccccc21", "survival": "-1% (active)"}
{"smiles": "COc1cccc(NC(=O)CSC2=Nc3ccccc3N=C(c3ccc(F)cc3)C2)c1", "survival": "69% (inactive)"}
{"smiles": "O=C(CCC(=O)N1CC2CCCN2c2ccccc21)NCc1cccc(Cl)c1", "note": "(configuration not stated)", "survival": "10% (active)"}
{"smiles": "CCOCCc1nn2c(=O)cc(COC(=O)c3ccc(NC(=O)c4cccs4)cc3)nc2s1", "survival": "118% (inactive)"}
{"smiles": "COc1cccc2sc(N3CCN(C(=O)CCS(=O)(=O)c4ccc(F)cc4)CC3)nc12", "survival": "87% (inactive)"}
{"smiles": "Cn1cc(-c2cc3n(n2)CCC(=O)N3CCCC(=O)Nc2ccccc2F)c2ccccc21", "survival": "159% (inactive)"}
{"smiles": "Cc1ccccc1C(=O)Nc1cccc(C(=O)OCc2cc(=O)n3c(C)csc3n2)c1", "survival": "76% (inactive)"}
{"smiles": "COc1ccc(NC(=O)c2c(NCc3cccc(OC)c3)sc3c2CCC3)cc1", "survival": "65% (inactive)"}
